Values joined by “and” are separate entries in the source; they are usually repeats but may differ in a detail not shown here. Equal values may be shown once. Values without a mark were called inactive. Inconclusive results are not listed. Active and inactive are the calls of the source. Unless noted, calls follow the shape of the dose curve; as a rule, active = well fitted curve in the direction sought with a large enough effect; inconclusive = small, poorly fitted or top-dose-only effect, or another doubt; inactive = no such curve, though single readings can be large; an effect the other way counts as inactive or inconclusive.
What was measured:
[1] = molecular target: Cytochrome P450 1A2 (Homo sapiens) (UniProt P05177); assay: p450-cyp1a2 (AID 410; calls by dose curve; also: potency is read from the fitted curve at half-maximal effect)
How it was run: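 Luminescent demethylation readout: Luciferin-ME (100uM, equal to Km) turned over by 20nM CYP1A2 for 60 min at room temperature after NADPH regeneration addition, following 10 min compound preincubation. Normalization used 57 uM furafylline as full inhibition.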

[2] = molecular target: Glucocorticoid receptor (Homo sapiens) (UniProt P04150); assay: GR-GFP Redistribution (AID 450;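 active = compounds whose dose series gives a full or clear partial fitted curve of increased nuclear translocation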; also: potency is read from the fitted curve at half-maximal effect); conditions: U2OS GR-GFP nuclear translocation, laser cytometry, 2 h
[3] = molecular target: Glucocorticoid receptor (Homo sapiens) (UniProt P04150); assay: GR-EFC Redistribution (AID 451; calls by dose curve; also: potency is read from the fitted curve at half-maximal effect); conditions: CHO-K1 GR-EFC translocation, beta-gal luminescence, 2 h
How it was run: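 Translocation of GR-ED fusion to nuclear EA restores b-gal, read by luminescence after 1 h room-temperature detection. Engineered CHO-K1 biosensor cells, 1,000/well, exposed 2 h at 37 C to titrations up to 46 uM final.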

[4] = molecular target: Mitogen-activated protein kinase 10 (Mus musculus) (UniProt Q61831); assay: JNK3 AlphaScreen Assay (AID 530; active = well fitted curve in either direction with a large enough effect, not every such curve was filed as active;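 also: kinase came from lysate of stimulated human HepG2 cells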; also: potency is read from the fitted curve at half-maximal effect)
How it was run: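 qHTS titrations with 15 min compound pre-incubation before adding ATP (10 uM final). Read-out: AlphaScreen of Ser73-phosphorylated biotin-GST-cJun using HepG2 lysate JNK3 activated by IL-1β and TNFα.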

[5] = molecular target: 3',5'-cyclic-AMP phosphodiesterase 4B (Homo sapiens) (UniProt Q07343); assay: qHTS Assay for Inhibitors of PDE-IV (AID 607; active = well fitted activation curve with a large enough effect in the main read-out, with a control signal flat, not every such curve was filed as active; also: % of control where 0% means no effect)
How it was run: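 Cell-based read-out of cAMP via a modified cyclic nucleotide-gated channel and membrane potential dye (535/590 nm) in HEK293 cells expressing PDE4 endogenously. Compounds tested up to 22.9 uM final; 100 uM RO 20-1724 reference.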

[6] = molecular target: Guanine nucleotide-binding protein G(i) subunit alpha-1 (Homo sapiens) (UniProt P63096); assay: qHTS Assay for Inhibitors of RGS12 GoLoco Motif Activity (Green Fluorophore) (AID 879);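 also: 0% = labeled peptide with Gαi1 and full inhibition = labeled peptide alone without protein; negative values mean loss of peptide binding seen as reduced polarization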
How it was run: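 A drop in FITC polarization marked displacement of the FITC-tagged RGS12 GoLoco peptide (10 nM) from Gαi1 (50 nM). Compounds were incubated 10 min at room temperature in Tris pH 7.5 buffer containing 150 mM NaCl, 0.1 mM GDP and 0.05% NP40; unlabeled peptide titration served as control.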

[7] = molecular target: Cytochrome P450 2C9 (Homo sapiens) (UniProt P11712); assay: qHTS Assay for Inhibitors and Substrates of Cytochrome P450 2C9 (AID 883); also: potency is read from the fitted curve at half-maximal effect; nearly all actives have a fitted effect of over 60% in size
How it was run: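 Luminescent read-out of deoxyluciferin hydroxylation, normalized to 57uM sulphaphenazole (AC100). Reaction: 10nM enzyme, 100uM Luciferin-H (equal to KM), 25mM KPO4, 10 min compound preincubation, then 60 min with NADPH regeneration, both at 37C.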

[8] = molecular target: Cytochrome P450 3A4 (Homo sapiens) (UniProt P08684); assay: qHTS Assay for Activators of Cytochrome P450 3A4 (AID 885); also: nearly all actives have a fitted effect of over 65% in size
How it was run: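 Luminescent readout of luciferin formed from 25 uM Luciferin-PPXE (KM level) by 20 nM CYP3A4 in 200 mM KPO4, with 60 min NADPH-driven reaction at room temperature after 10 min compound exposure. Ketoconazole (57 uM) defined 100% inhibition.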

[9] = molecular target: Cytochrome P450 2C19 (Homo sapiens) (UniProt P33261); assay: qHTS Assay for Inhibitors and Substrates of Cytochrome P450 2C19 (AID 899); also: potency is read from the fitted curve at half-maximal effect; nearly all actives have a fitted effect of over 60% in size
How it was run: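 Luminescence readout of luciferin formed from 10uM Luciferin-H EGE (KM level) by 5 nM CYP2C19 in 50mM KPO4. 60 min NADPH-driven reaction at 37C after 10 min compound preincubation; data scaled to 57uM ketoconazole inhibition.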

[10] = qHTS Assay for Identification of Small Molecule Agonists for Thrombopoietin (TPO) Signaling Pathway (AID 917); also: potency is read from the fitted curve at half-maximal effect
How it was run: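 Human TPO receptor–transfected Ba/F3 cells (murine, IL-3-dependent) in IL-3-deficient medium; compounds plus TPO at EC50, 26 pM final; 24 hrs, 37 C; GpIIb-luciferase luminescence after 10 min RT detection.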

[11] = molecular target: Muscarinic acetylcholine receptor M1 (Rattus norvegicus) (UniProt P08482); assay: qHTS Assay for Antagonists of Acetylcholine Muscarinic M1 Receptor: Measurement of IP-One Response (AID 944); also: potency is read from the fitted curve at half-maximal effect; nearly all actives have a fitted effect of over 75% in size
How it was run: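 IP1 accumulation measured via TR-FRET between d2-IP1 and Eu-cryptate anti-IP1 antibody after carbachol (200 nM, EC80) stimulation for 30 min; rat M1-transfected CHO cells received compound 10 min before agonist.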

[12] = molecular target: Pyruvate kinase (Leishmania mexicana) (UniProt Q27686); assay: qHTS Validation Assay for Inhibitors of Leishmania Mexicana Pyruvate Kinase (AID 945); also: potency is read from the fitted curve at half-maximal effect
How it was run: (§1)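 Pyruvate kinase activity of E451W LmPYK (0.2 nM) was followed as ATP output after 1 h at room temperature with 0.5 mM PEP and 0.1 mM ADP, detected by PKLight luminescence.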

[13] = molecular target: Pyruvate kinase PKM (Homo sapiens) (UniProt P14618); assay: qHTS Assay for Activators of Human Muscle Pyruvate Kinase (AID 954; active = well fitted curve in the direction sought with a large enough effect, not every such curve was filed as active;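 also: 0% = uninhibited enzyme and -100% = no enzyme or full thiadiazolimine inhibition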)
How it was run: (§2)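 ATP production by PKM2 detected via luciferase luminescence after 1 h room-temperature reaction (0.1 nM enzyme, PEP at Km 0.5 mM, ADP 0.1 mM, pH 7.2 imidazole buffer). Inhibition scaled to no-enzyme control; activation referenced to 0.3 nM enzyme wells.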

[14] = molecular target: Pyruvate kinase PKM (Homo sapiens) (UniProt P14618); assay: qHTS Assay for Inhibitors of Human Muscle Pyruvate Kinase (AID 958); conditions: purified human PKM enzyme activity
How it was run: as §2

[15] = molecular target: Pyruvate kinase (Leishmania mexicana) (UniProt Q27686); assay: qHTS Validation Assay for Activators of Leishmania Mexicana Pyruvate Kinase (AID 959)
How it was run: as §1

[16] = molecular target: Alpha-galactosidase A (Homo sapiens) (UniProt P06280); assay: Counterscreen for Glucocerebrosidase Inhibitors: qHTS Assay for Human alpha-Galactosidase at pH 4.5 (AID 992); also: 0% is about no effect
How it was run: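 Fluorogenic 1536-well qHTS at pH 4.5 (citrate, Tween-20): 2 nM enzyme, 80 uM 4-MU-alpha-galactoside, 20 min room temperature, NaOH/glycine stop. Titration 0.7 nM to 77 uM, data normalized to no-enzyme and full-activity controls, Hill-fitted AC50.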

[17] = molecular target: alpha-glucosidase (Oryza sativa, rice) (UniProt Q653V4); assay: Counterscreen for Glucocerebrosidase Inhibitors: qHTS Assay for Rice alpha-Glucosidase at pH 5.0 (AID 997);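 also: 0% = full activity with enzyme and -100% = basal without enzyme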
How it was run: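 Endpoint fluorogenic assay at pH 5.0: compounds (0.7 nM to 77 uM) titrated against 4 nM rice enzyme and 400 uM 4-MU-alpha-glucoside for 20 min at room temperature; NaOH/glycine stop, read ex 365/em 440 nm, Hill-fitted AC50.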

[18] = molecular target: DNA dC->dU-editing enzyme APOBEC-3G (Homo sapiens) (UniProt Q9HC16); assay: qHTS for inhibitors of Vif-A3G interactions: Validation (AID 588379); also: potency is read from the fitted curve at half-maximal effect
How it was run: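 Yellow fluorescence (Ex 488, Em 500-530) of Vif-coexpressing HeLa A3G-eYFP cells, scanned by Acumen cytometer, reports blocked A3G degradation. Cells plated at 700/well overnight at 37 deg C before compound addition, then a further overnight compound incubation at 37 deg C.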

[19] = tested on: Zika virus NS2B-NS3 protease; assay: Primary screen GU AMC qHTS for Zika virus inhibitors (AID 1347154);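 also: 0% = no-inhibitor control and -100% = no-enzyme control; nearly all actives have a fitted effect of over 70% in size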
How it was run: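 Fluorogenic AMC-substrate cleavage by noncovalent NS2B-NS3 protease complex (25 nM, pH 8.0 Tris buffer with Tween 20) followed for 15 minutes at room temperature (~20% conversion). Percent inhibition from ex340/em450 signal change, fitted by 4-parameter Hill equation.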

[20] = Counterscreen qHTS for small molecule stabilizers of the endoplasmic reticulum resident proteome: GLuc-NoTag assay (AID 1508627); also: potency is read from the fitted curve at half-maximal effect
How it was run: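 Counterscreen line: SH-SY5Y-GLuc-NoTag cells, treated with compound 19 hr before a 4 hr, 100 nM thapsigargin calcium depletion. Secreted Gaussia luciferase in the medium was measured by luminescence after coelenterazine was added (0.07x final), with cells unlysed.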

[21] = Cell Viability qHTS for small molecule stabilizers of the endoplasmic reticulum resident proteome (AID 1508629); conditions: cell viability counter-screen, 100 nM thapsigargin for final 4 h;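 also: human SH-SY5Y neuroblastoma cells carrying the GLuc-SERCaMP reporter; compound exposure about 46 h in total before the viability read; % is scaled to controls: 0 for no effect and ±100 for the full control effect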
[22] = molecular target: Cytochrome P450 2D6 (Homo sapiens) (UniProt P10635); assay: qHTS Assay for Inhibitors and Substrates of Cytochrome P450 2D6 (AID 891); also: potency is read from the fitted curve at half-maximal effect; nearly all actives have a fitted effect of over 60% in size
How it was run: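 Luminescent read-out of luciferin formed by 5 nM human CYP2D6 demethylating 30 uM Luciferin-ME EGE (Km level) over 60 min at room temperature after NADPH regeneration addition. Data normalized to full inhibition by 1.43 uM quinidine.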

Chain of Cytochrome P450 1A2 (Homo sapiens) (P05177 whole entry, looked up): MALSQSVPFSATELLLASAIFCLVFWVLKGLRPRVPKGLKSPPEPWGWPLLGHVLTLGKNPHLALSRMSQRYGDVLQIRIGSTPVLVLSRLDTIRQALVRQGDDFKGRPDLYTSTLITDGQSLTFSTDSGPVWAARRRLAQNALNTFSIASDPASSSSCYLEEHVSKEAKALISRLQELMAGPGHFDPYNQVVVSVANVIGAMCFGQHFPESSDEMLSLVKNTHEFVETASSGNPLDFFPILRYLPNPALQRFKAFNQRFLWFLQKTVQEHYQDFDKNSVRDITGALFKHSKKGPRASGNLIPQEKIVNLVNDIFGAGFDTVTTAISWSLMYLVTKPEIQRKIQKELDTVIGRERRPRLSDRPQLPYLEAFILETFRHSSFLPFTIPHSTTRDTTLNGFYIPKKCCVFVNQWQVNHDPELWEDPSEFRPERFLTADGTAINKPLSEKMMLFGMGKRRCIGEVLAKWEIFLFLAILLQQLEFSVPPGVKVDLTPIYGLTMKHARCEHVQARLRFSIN
Chain of Glucocorticoid receptor (Homo sapiens) (P04150 whole entry, looked up, the tested form may be a part): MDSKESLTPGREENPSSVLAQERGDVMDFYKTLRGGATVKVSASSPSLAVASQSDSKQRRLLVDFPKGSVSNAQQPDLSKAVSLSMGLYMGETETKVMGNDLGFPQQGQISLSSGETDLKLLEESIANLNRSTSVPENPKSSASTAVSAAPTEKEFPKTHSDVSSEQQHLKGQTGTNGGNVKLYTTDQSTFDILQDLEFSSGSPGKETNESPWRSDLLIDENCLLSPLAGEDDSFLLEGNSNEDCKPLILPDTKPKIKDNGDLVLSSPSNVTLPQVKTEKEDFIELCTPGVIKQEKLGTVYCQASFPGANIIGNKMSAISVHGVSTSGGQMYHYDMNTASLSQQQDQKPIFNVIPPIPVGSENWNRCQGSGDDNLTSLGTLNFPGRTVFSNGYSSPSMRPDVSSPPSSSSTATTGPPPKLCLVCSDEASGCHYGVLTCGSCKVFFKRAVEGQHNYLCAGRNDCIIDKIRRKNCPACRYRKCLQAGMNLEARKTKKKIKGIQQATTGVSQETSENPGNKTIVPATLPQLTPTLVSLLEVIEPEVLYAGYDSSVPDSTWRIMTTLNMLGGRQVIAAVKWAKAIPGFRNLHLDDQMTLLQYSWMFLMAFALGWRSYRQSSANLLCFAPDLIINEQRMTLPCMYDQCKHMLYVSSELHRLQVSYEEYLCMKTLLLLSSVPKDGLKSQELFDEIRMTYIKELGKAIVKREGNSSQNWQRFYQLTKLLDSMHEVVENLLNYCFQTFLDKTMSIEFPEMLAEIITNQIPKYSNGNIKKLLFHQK
Chain of Pyruvate kinase (Leishmania mexicana) (Q27686 2-499 E452W): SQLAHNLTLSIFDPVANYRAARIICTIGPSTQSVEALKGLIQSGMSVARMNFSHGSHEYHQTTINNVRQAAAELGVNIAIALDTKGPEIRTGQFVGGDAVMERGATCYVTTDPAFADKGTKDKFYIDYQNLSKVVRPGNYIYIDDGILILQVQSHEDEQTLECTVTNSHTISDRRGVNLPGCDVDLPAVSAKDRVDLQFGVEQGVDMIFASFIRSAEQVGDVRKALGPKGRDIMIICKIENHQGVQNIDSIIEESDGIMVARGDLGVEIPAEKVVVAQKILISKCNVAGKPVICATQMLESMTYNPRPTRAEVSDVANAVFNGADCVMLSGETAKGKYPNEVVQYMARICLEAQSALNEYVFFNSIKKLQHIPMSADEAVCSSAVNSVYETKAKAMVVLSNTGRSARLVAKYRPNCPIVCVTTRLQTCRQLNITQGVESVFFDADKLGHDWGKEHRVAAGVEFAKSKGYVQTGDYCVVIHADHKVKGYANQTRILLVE
Chain of DNA dC->dU-editing enzyme APOBEC-3G (Homo sapiens) (Q9HC16 whole entry, looked up): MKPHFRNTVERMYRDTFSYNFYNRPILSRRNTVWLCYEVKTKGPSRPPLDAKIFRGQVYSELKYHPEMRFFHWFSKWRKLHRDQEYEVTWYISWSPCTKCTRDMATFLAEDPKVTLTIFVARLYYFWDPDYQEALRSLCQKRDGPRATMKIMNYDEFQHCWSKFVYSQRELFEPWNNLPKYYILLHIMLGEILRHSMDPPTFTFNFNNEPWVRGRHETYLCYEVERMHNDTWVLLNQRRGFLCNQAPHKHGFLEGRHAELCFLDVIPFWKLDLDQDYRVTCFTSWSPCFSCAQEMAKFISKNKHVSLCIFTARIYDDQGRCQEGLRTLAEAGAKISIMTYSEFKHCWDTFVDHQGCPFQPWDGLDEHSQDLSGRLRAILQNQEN
Chain of Cytochrome P450 3A4 (Homo sapiens) (P08684 whole entry, looked up): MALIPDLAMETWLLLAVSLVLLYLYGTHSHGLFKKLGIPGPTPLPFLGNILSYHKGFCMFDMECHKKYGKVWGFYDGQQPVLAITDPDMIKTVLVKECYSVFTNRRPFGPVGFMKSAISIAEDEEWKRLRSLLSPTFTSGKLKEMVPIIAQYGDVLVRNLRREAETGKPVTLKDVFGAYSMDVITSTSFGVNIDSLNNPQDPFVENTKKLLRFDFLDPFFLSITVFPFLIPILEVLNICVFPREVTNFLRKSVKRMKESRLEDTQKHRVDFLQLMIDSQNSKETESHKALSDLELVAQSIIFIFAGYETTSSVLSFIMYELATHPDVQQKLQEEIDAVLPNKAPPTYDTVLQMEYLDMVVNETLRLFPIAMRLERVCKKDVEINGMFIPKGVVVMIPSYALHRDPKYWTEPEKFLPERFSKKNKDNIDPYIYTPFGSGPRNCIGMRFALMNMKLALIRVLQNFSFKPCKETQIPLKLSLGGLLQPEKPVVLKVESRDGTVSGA
Chain of Pyruvate kinase PKM (Homo sapiens) (P14618 whole entry, looked up): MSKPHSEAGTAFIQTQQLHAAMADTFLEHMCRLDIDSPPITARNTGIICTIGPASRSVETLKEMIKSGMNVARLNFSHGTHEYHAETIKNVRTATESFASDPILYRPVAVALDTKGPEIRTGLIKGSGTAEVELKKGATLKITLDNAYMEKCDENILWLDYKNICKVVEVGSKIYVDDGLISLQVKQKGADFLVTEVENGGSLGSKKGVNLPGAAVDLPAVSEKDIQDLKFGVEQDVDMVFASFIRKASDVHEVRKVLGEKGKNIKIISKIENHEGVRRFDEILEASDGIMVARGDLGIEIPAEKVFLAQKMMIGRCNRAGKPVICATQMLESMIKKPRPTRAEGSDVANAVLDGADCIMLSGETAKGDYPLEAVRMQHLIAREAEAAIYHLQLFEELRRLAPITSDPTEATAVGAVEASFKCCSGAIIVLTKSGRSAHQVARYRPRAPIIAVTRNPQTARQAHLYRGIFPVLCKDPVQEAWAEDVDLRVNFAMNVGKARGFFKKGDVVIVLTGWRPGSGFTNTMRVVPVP
Chain of Cytochrome P450 2C19 (Homo sapiens) (P33261 whole entry, looked up): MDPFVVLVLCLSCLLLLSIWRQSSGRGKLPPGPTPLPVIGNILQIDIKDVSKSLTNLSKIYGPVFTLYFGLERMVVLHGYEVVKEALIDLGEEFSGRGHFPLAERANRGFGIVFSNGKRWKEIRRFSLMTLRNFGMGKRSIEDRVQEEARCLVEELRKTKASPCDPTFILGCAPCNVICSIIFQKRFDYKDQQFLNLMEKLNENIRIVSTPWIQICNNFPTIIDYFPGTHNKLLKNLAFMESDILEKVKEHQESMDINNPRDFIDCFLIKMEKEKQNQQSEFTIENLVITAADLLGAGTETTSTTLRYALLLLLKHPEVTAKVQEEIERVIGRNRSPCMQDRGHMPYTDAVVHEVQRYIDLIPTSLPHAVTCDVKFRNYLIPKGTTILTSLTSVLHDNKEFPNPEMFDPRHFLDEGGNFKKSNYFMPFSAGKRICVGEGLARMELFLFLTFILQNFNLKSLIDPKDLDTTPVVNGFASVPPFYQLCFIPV
Chain of 3',5'-cyclic-AMP phosphodiesterase 4B (Homo sapiens) (Q07343 whole entry, looked up): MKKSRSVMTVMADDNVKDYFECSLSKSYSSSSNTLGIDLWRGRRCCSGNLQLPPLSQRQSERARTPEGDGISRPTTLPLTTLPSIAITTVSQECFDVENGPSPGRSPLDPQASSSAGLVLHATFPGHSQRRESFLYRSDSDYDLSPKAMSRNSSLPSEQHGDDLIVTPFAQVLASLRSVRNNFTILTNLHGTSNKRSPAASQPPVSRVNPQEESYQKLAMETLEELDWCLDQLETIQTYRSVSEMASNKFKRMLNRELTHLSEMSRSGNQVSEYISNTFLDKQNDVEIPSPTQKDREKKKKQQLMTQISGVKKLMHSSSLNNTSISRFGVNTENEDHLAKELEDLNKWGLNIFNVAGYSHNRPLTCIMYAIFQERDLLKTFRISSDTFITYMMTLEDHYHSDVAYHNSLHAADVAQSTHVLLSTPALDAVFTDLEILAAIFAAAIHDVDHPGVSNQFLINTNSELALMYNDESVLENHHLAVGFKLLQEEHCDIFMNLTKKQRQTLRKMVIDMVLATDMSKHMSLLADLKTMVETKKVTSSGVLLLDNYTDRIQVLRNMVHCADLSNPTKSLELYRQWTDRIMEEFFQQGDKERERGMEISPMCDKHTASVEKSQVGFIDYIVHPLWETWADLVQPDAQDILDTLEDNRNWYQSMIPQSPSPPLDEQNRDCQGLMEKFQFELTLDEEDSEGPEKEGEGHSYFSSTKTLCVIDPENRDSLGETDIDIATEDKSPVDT
Chain of Alpha-galactosidase A (Homo sapiens) (P06280 whole entry, looked up): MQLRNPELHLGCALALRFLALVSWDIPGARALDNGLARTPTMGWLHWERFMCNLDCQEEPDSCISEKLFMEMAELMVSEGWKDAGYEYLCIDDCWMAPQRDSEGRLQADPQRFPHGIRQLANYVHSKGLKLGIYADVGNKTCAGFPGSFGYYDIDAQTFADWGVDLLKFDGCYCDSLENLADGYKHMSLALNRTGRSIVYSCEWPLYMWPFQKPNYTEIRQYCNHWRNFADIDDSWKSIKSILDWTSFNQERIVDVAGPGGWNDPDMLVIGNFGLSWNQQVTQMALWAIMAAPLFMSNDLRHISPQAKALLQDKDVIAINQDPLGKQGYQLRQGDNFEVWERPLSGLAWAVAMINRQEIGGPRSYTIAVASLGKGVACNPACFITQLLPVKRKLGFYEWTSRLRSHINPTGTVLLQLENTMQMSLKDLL

For `CN(C)c1ccc(/C=C2/C(=O)Nc3ccccc32)cc1`, the Potency [1] was 398 nM (active) and 100 nM (active), the Potency [2] was > 46 µM and the Potency [3] was > 46 µM. The Potency [4] was 5.01 µM (active), the Potency [5] was “inactive” and the outcome [6] was “inactive”. For the same compound, the Potency [7] was 5.01 µM (active), the Potency [8] was “inactive” and the Potency [9] was 20 µM (active). For the same compound, the Potency [10] was 0.0631 µM (active), the Potency [11] was 14.1 µM (active) and the Potency [12] was 3.16 µM (active). The outcome [13] was “inactive”, the Potency [14] was 3.16 µM (active) and the Potency [15] was “inactive”. For the same compound, the outcome [16] was “inactive”, the outcome [17] was “inactive” and the Potency [18] was 26.6 µM (active). The Potency [19] was “inactive”, the Potency [20] was 35.5 µM (active) and the max response [21] was 8.84%.

With `CN1CCN(C2=Cc3ccccc3Oc3ccc(Cl)cc32)CC1` the Potency [1] was 20 µM (active), the Potency [2] was > 46 µM and the Potency [3] was > 46 µM. For the same compound, the Potency [4] was “inactive”, the Potency [8] was “inactive” and the Potency [22] was 0.0398 µM (active). The Potency [9] was 3.98 µM (active), the Potency [18] was “inactive” and the Potency [19] was “inactive”. The Potency [20] was “inactive” and the max response [21] was 13.7%.

With `CN(C)C1CCc2[nH]c3ccc(NC(=O)c4ccc(F)cc4)cc3c2C1` (stereo not given) the Potency [19] was “inactive”, the Potency [20] was “inactive” and the max response [21] was -26.6%.
